POLK inh: DNA polymerase kappa (human) inhibition | Q9UBT6 | purified Pol kappa, fluorescent DNA synthesis assay, 10 min | Potency, µM (highest dose often 107 µM), actives largely listed as inhibitors | 0.53% of 400,000 active | AID 588579
Target sequence (Q9UBT6 whole entry, looked up): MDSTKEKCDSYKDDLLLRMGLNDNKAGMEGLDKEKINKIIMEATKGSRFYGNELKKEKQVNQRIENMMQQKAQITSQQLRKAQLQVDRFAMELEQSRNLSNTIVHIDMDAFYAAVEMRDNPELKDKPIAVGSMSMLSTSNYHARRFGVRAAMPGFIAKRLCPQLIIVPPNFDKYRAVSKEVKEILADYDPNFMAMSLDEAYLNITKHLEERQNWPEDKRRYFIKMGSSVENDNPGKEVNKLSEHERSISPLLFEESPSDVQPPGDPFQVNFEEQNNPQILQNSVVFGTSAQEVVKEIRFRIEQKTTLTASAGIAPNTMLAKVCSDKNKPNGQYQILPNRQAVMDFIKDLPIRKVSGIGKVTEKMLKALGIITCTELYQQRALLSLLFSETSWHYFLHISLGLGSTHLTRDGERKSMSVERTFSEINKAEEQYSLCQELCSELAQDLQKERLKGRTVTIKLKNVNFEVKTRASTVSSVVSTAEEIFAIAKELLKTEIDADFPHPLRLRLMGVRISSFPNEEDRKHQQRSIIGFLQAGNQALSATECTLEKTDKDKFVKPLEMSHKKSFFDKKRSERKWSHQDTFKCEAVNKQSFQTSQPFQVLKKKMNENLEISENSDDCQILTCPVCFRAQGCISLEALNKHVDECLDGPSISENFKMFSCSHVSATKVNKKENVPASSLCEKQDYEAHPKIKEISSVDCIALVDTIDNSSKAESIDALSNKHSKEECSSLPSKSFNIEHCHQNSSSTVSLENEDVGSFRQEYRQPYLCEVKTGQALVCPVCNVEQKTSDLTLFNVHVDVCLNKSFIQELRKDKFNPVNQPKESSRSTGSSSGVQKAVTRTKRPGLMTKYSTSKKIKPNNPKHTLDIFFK
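50 nM final substrate added after 15 min RT preincubation of 10 nM Pol kappa with compound; fluorescence read at 0 and 10 min.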
Pol eta inh: inhibitors of human DNA polymerase eta; Potency, µM (series often up to 114 µM), hits mostly inhibitors; recombinant Pol eta, fluorescent DNA replication assay; Q9Y253; 1.2% of 390,000 active; AID 588591
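Fluorescent replication assay: 50 nM final substrate added after a 15 min room-temperature compound preincubation with 10 nM enzyme. Signal taken at 0 min and again at 10 min.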
WRN helicase inh: blocks human WRN helicase | Potency, µM (series often up to 114 µM), most hits filed as inhibitors | 0.46% of 360,000 active | WRN helicase unwinding, fluorescent forked duplex, kinetic; also: nearly all actives have a fitted effect of over 55% in size
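Screening of the MLSMR collection measured strand separation of a quenched forked DNA duplex (100 nM) by 20 nM WRN with 2 mM ATP, all final. Compounds were preincubated with enzyme 15 min at room temperature.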
PI5P4K alpha inh: blocks human PI5P4K alpha kinase activity. P48426. PI5P4Kalpha enzyme, ADP-Glo luminescence, 60 min; stronger effect = lower value. 1.2% of 330,000 active. max response, %. AID 652105; active = max response of -50% or lower; inconclusive = between -30% and -50%; inactive = -30% or higher; also: value at the top dose of about 77 µM
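Luminescence from ADP-Glo served as readout of PI5P4Kalpha activity in a qHTS format. Reaction: enzyme, substrate, compound, ATP at 5 microM final, 60 min at RT.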
POLB inh: blocks human DNA polymerase beta activity; P06746; Pol beta primer extension/strand displacement, fluorescence kinetic; Potency, µM (top dose mostly 114 µM), usual class: inhibitors; 1.3% of 340,000 active
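Pol beta (10 nM) and compounds were preincubated 15 min at room temperature, then 50 nM substrate (final) started primer extension/strand displacement. Reads were taken at 0 and 10 min; concentration-response data were fitted to a four-parameter Hill equation.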
POLI inh: inhibitors of human DNA polymerase iota. Potency, µM (doses to about 115 µM), hits mostly inhibitors. AID 588590. 1% of 390,000 active. Pol iota fluorescent replication assay, 10 min. Q9UNA4
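Fluorescent replication assay read twice, at 0 min and 10 min after adding 50 nM (final) substrate. Enzyme (10 nM) and compounds were first incubated 15 min at room temperature; enzyme-free buffer wells were negative controls.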
ADP-Glo counter: counter-screen for PI5P4K inhibitors: ADP-Glo detection interference, no enzyme. AID 743285. ADP-Glo detection counter-screen, luciferase luminescence, no enzyme. Potency, µM (titrated, usually from 76.9 µM), most hits filed as inhibitors. 1,100 tested, under 10 active. shares compounds with PI5P4K alpha inh
Large screens that a line does not name were inactive (follow-up assays come after a bar, where shown); ! = not active in a repeat. Hits are enriched below; roughly 2.8% of the tested compounds scored in any of these assays. Unless noted, calls follow the shape of the dose curve; as a rule, active = well fitted curve in the direction sought with a large enough effect; inconclusive = small, poorly fitted or top-dose-only effect, or another doubt; inactive = no such curve, though single readings can be large; an effect the other way counts as inactive or inconclusive.

CNC(=S)N(Cc1ccco1)Cc1cc2cc3c(cc2[nH]c1=O)OCCO3	WRN helicase inh inconclusive, PI5P4K alpha inh -57 | ADP-Glo counter inactive
Cc1ccsc1CN(C)c1ncnc2ccc(-c3ccoc3)cc12	none (no result: POLK inh, Pol eta inh, WRN helicase inh, PI5P4K alpha inh, POLB inh, POLI inh) | ADP-Glo counter inactive
COc1cc(OC)c(C2CC(=O)N3CN(c4ccc(C)cc4)CSC3=C2C#N)cc1OC (stereo unspecified)	WRN helicase inh inconclusive, PI5P4K alpha inh -77 | ADP-Glo counter inactive
COc1ccc(NC(=O)/C(C#N)=C\c2cc(C)n(-c3ccc(Oc4ccc([N+](=O)[O-])cn4)cc3)c2C)cc1	none
Cc1ccc(C)c(NC(=O)c2ccc3c(c2)N(Cc2ccc(F)cc2)C(=O)CS3=O)c1 (stereo unspecified)	Pol eta inh inconclusive, PI5P4K alpha inh -58, POLI inh inconclusive | ADP-Glo counter inactive
O=C(Nc1cccc(Br)c1)N1CCN2CCCCC2C1 (stereo unspecified)	none (no result: WRN helicase inh, PI5P4K alpha inh)
COc1cc(NC(=O)c2cccnc2SC)cc(OC)c1OC	none
Cc1nc(N2CCC(C)CC2)c2c(C)c(C(=O)O)sc2n1	POLI inh inconclusive (no result: PI5P4K alpha inh) | ADP-Glo counter inactive
Oc1c(C=NCc2ccccc2)sc2ccccc12	none
Cc1ccc(N=c2oc3cc(O)ccc3cc2C(N)=O)cc1	Pol eta inh inconclusive, PI5P4K alpha inh -51.7 | ADP-Glo counter inactive
Cc1ccc(S(=O)(=O)c2nnn3c2nc(NC2CCCCC2)c2sccc23)cc1	none (no result: WRN helicase inh, PI5P4K alpha inh)
COc1cc2nc(Nc3ccc(C)c(Cl)c3)nc(N)c2cc1OC	PI5P4K alpha inh -59.8 | ADP-Glo counter inactive
CNC(=S)N/N=C/c1c(Cl)cccc1Cl	none
O=C(NCc1ccco1)C1CN(S(=O)(=O)c2ccccc2)CCN1S(=O)(=O)c1ccccc1 (stereo unspecified)	POLI inh inconclusive (no result: PI5P4K alpha inh)
O=C(O)CCCCCN1C(=O)/C(=C\c2ccncc2)SC1=S	POLI inh inconclusive
CCOC(=O)C1=C(CC)Nc2ccccc2N=C1NC(=O)c1ccc(S(=O)(=O)N(C)C)cc1	PI5P4K alpha inh -51, POLI inh inconclusive | ADP-Glo counter inactive
Cc1cc(C)c(NC(=O)C2CC(=O)N(C3CCCC3)C2)c(C)c1 (stereo unspecified)	none (no result: POLB inh)
COc1cc(NC2=Nc3cccc4cccc2c34)cc(OC)c1OC	PI5P4K alpha inh -50.3 | ADP-Glo counter inactive
O=C(c1coc(=O)c(Br)c1)N1CCC(C(O)(c2ccccc2)c2ccccc2)CC1	none
COc1ccc(-c2cc(CNc3nc(NC(C)C)nc4cc(-c5ccccc5)sc34)on2)cc1	none (no result: POLK inh, Pol eta inh, PI5P4K alpha inh, POLB inh, POLI inh) | ADP-Glo counter inactive
O=C(O)/C(=C\c1ccc(C(F)(F)F)cc1)c1ccc(S(=O)(=O)N2CCCC2)s1	none (no result: POLB inh)
COc1ccc(CCNC(=O)CN2C(=O)COc3ccc(S(=O)(=O)N4CCCCCC4)cc32)cc1OC	none (no result: WRN helicase inh, PI5P4K alpha inh)
CC(C)(C)n1ncc2c(=O)n(Cc3ccccc3SC(F)(F)F)cnc21	none (no result: Pol eta inh, WRN helicase inh, PI5P4K alpha inh, POLB inh)
O=C(NCC1CC1)c1ccc(Nc2nc3ccc(Br)cc3[nH]2)cc1	Pol eta inh inconclusive, PI5P4K alpha inh -56, POLI inh inconclusive | ADP-Glo counter inactive
O=C(Cc1ccc(Cl)cc1Cl)Nc1cccc(S(=O)(=O)Nc2ccccc2F)c1	WRN helicase inh 56µM, PI5P4K alpha inh -51 | ADP-Glo counter inactive
COc1cccc(CNC(=O)COC(=O)c2c(C)nn(-c3ccccc3)c2Cl)c1	Pol eta inh 13µM, PI5P4K alpha inh -59, POLI inh inconclusive (no result: POLB inh) | ADP-Glo counter inactive
CC(=O)Nc1ccc(OCC(O)CN2CCN(c3cc(Cl)ccc3C)CC2)cc1 (stereo unspecified)	none (no result: PI5P4K alpha inh)
Cc1[nH]c(=O)nc(NN=Cc2ccc(Cl)cc2)c1C(=O)Nc1ccc(Cl)cc1	none (no result: POLB inh)
Clc1ccc(Nc2nc(-c3ccncc3)cs2)cc1	Pol eta inh inconclusive (no result: POLB inh)
CCCCOc1ccc(S(=O)(=O)NC(=O)C2(C)CCN2C(=O)CCc2ccccc2)cc1 (stereo unspecified)	PI5P4K alpha inh -53.3 (no result: POLK inh, Pol eta inh, POLB inh, POLI inh) | ADP-Glo counter inactive
CCN1CCN(Cc2ccc(NC(=O)c3ccc(C)c(NC(=O)c4csc(-c5ccncc5)n4)c3)cc2C(F)(F)F)CC1	PI5P4K alpha inh -64.9, POLB inh inconclusive, POLI inh inconclusive | ADP-Glo counter inactive

From PubChem
